From PubChem BioAssay (EPA / NIEHS)
Calls of active or inactive are those of the source. The calls were made as follows: active = hit-call score of the fitted dose curve at least 0.9, where 1 is the maximum; inactive = score below 0.9.

Key:
[1] = ATG_M_61_CIS: Attagene CIS-FACTORIAL HepG2 Assay for M61 Transcription Factor (Internal Marker) (AID 2282937); settings: HepG2 Attagene CIS-FACTORIAL M61 internal marker reporter; actives raise or lower the signal
How it was run: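 Readout is reporter mRNA by RT-PCR, fluorescent primer extension and capillary electrophoresis, with gain or loss fitted relative to DMSO. Transfected HepG2 cells carrying endogenous-TF-driven cis reporters were exposed to chemicals for 24 hours.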

[2] = ATG_EGR_CIS: Attagene CIS-FACTORIAL HepG2 Assay for human Early Growth Response 1 (EGR1) (AID 2282938); settings: HepG2 Attagene CIS-FACTORIAL EGR reporter mRNA; actives raise or lower the signal
How it was run: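 After 24 h compound exposure, RNA from reporter-transfected HepG2 cells was reverse-transcribed, PCR-amplified, fluorescently labelled and resolved by capillary electrophoresis. EGR1 reporter transcript changes, up or down, were fitted against DMSO, reflecting endogenous transcription-factor activity.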

[3] = ATG_M_19_CIS: Attagene CIS-FACTORIAL HepG2 Assay for M19 Transcription Factor (Internal Marker) (AID 2282939); settings: HepG2 Attagene CIS-FACTORIAL M19 internal marker reporter; actives raise or lower the signal
How it was run: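 Signals come from fluorescence of labelled reporter-specific PCR fragments resolved by capillary electrophoresis, following 24 h treatment of HepG2 cells transfected with cis-promoter reporter units; activity was fitted in both directions relative to DMSO.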

[4] = ATG_ERE_CIS: Attagene CIS-FACTORIAL HepG2 Assay for Estrogen Response Element (ERE) (AID 2282940); settings: HepG2 ERE cis-reporter, Attagene RNA transcript; actives raise or lower the signal
How it was run: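 Fluorescence of capillary-separated, FAM-labelled reporter cDNA fragments indicates reporter mRNA levels in HepG2 cells exposed to chemicals for 24 h. Transient transfection with cis-regulated units; data fitted in both directions against DMSO.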

[5] = ATG_Ets_CIS: Attagene CIS-FACTORIAL HepG2 Assay for human Erythroblast Transformation Specific (ETS) (AID 2282941); settings: HepG2 ETS cis-reporter transcription, actives raise or lower the signal
How it was run: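 RT-PCR/capillary electrophoresis fluorescence read-out of reporter mRNA; HepG2 transient multi-reporter transfection; 24 h compound exposure; gain or loss of signal fitted bidirectionally relative to DMSO.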

[6] = target: Hepatocyte nuclear factor 3-beta (Homo sapiens) (UniProt Q9Y261); assay: ATG_FoxA2_CIS: Attagene CIS-FACTORIAL HepG2 Assay for human Forkhead box A2 (FOXA2) (AID 2282942); settings: HepG2 cis-reporter transcription factor activity, 24 h; actives raise or lower the signal
Sequence of Hepatocyte nuclear factor 3-beta (Homo sapiens) (Q9Y261 whole entry, looked up): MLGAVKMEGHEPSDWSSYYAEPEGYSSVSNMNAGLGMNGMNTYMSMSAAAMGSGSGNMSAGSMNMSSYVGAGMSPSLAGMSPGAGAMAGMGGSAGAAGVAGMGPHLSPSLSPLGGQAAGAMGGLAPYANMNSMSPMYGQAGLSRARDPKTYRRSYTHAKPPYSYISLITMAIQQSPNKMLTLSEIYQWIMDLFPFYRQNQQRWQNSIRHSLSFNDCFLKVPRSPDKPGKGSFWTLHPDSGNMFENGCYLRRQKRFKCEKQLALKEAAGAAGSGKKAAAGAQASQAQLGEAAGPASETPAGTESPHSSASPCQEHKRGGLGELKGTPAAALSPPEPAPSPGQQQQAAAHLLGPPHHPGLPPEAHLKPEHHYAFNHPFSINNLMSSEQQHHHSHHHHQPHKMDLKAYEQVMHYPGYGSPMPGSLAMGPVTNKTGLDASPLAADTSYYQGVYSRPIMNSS
How it was run: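 Endogenous transcription factor activity is captured via cis-element-driven reporter transcripts in transfected HepG2. Total RNA taken at 24 h post-dosing; labelled RT-PCR products resolved by capillary electrophoresis. Gain or loss fitted versus DMSO.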

[7] = ATG_GLI_CIS: Attagene CIS-FACTORIAL HepG2 Assay for human Zinc Finger Protein GLI1 (AID 2282945); settings: HepG2, Attagene cis-factorial reporter mRNA, GLI element; actives raise or lower the signal
How it was run: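 Transiently transfected HepG2 cells report endogenous transcription factor activity via cis-element-driven reporter units. After 24 h compound exposure, reporter mRNA was measured by RT-PCR with capillary electrophoresis; bidirectional fitting against DMSO baseline.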

[8] = target: Bile acid receptor (Homo sapiens) (UniProt Q96RI1); assay: ATG_IR1_CIS: Attagene CIS-FACTORIAL HepG2 Assay for human Nuclear Receptor Subfamily 1 Group H Member 4 (NR1H4), IR1 submotif (AID 2282946); settings: IR1 reporter transcription, actives raise or lower the signal
Sequence of Bile acid receptor (Homo sapiens) (Q96RI1 whole entry, looked up): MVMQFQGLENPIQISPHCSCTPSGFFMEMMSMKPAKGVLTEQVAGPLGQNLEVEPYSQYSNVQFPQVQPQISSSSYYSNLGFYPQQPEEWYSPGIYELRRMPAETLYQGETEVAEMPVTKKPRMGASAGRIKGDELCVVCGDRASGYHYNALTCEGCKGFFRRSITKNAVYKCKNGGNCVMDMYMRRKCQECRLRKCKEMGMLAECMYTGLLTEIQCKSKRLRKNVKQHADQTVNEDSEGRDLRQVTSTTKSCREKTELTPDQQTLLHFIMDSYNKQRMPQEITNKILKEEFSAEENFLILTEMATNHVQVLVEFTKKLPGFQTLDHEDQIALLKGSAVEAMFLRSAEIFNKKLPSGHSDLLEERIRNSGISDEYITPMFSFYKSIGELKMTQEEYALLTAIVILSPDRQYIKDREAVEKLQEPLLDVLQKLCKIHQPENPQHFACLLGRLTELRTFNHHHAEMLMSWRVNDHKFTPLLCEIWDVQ
How it was run: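 Fluorescence of capillary-separated, HpaI-digested RT-PCR reporter products gave IR1-element mRNA induction in HepG2 cells 24 h after dosing. Endogenous transcription factors drove the cis-regulated reporters; activity was fitted bidirectionally against DMSO.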

[9] = ATG_FoxO_CIS: Attagene CIS-FACTORIAL HepG2 Assay for human Forkhead box O (FoxO) (AID 2282943); settings: HepG2 Attagene cis-reporter, FoxO element, mRNA; actives raise or lower the signal
How it was run: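 HepG2 cells transiently transfected with cis-element-driven reporter units report endogenous FoxO activity. After 24 h chemical exposure, reporter mRNA quantified by RT-PCR, fluorescent labeling, HpaI digestion and capillary electrophoresis; bidirectional fit versus DMSO.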

[10] = ATG_GATA_CIS: Attagene CIS-FACTORIAL HepG2 Assay for human GATA Binding Protein (AID 2282944); settings: HepG2 GATA cis-element reporter, Attagene multiplex mRNA; actives raise or lower the signal
How it was run: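 After transfecting HepG2 cells with multiple cis-regulated reporter units, chemicals are dosed for 24 h; isolated RNA undergoes RT-PCR and fluorescent labeling before capillary electrophoresis, with activity expressed against DMSO.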

Measured: AC50

CC(O)C(F)(F)C(F)(F)F (centres undefined)
not listed: [9] | [10]
inactive: all other assays above

O=C(O)C(F)(F)C(F)(F)C(=O)O
not listed: [6] | [10]
inactive: all other assays above

c1ccc2c(c1)Nc1ccccc1S2
active: [4] 16.2 µM
not listed: [6] | [8]
inactive: all other assays above

CCOP(=S)(S)OCC
not listed: [9] | [10]
inactive: all other assays above

CCCN(CCC)c1c([N+](=O)[O-])cc(C(C)C)cc1[N+](=O)[O-]
not listed: [6] | [8] | [9]
inactive: all other assays above

CCC1(c2ccccc2)C(=O)N=C(O)NC1=O (centres undefined)
not listed: [6] | [8] | [9]
inactive: all other assays above

N#Cc1c(-c2ccc(Cl)cc2)[nH]c(C(F)(F)F)c1Br
active: [5] 19.8 µM
not listed: [9] | [10]
inactive: all other assays above

OCC(F)(F)OC(F)(F)C(F)(F)OC(F)(F)CO
active: [4] 20 µM
not listed: [9]
inactive: all other assays above

O=[N+]([O-])c1cc(Cl)ccc1Cl
not listed: [6] | [9]
inactive: all other assays above

OCC(F)(F)OC(F)(F)C(F)(F)OC(F)(F)C(F)(F)OC(F)(F)CO
active: [4] 0.506 µM
not listed: [9] | [10]
inactive: all other assays above

O=c1[nH]c2ccccc2c(=O)o1
not listed: [6]
inactive: all other assays above

CCC(C)(C)c1ccc(O)cc1
active: [4] 2.25 µM | [8] 33.4 µM
not listed: [6]
inactive: all other assays above

CCOP(=O)(O)C(N)=O
not listed: [6] | [10]
inactive: all other assays above

CCOP(=S)(NC(C)C)Oc1ccccc1C(=O)OC(C)C (centres undefined)
active: [4] 11.3 µM | [8] 26.5 µM
not listed: [6] | [10]
inactive: all other assays above

CCN(CC)c1ccccc1
not listed: [6] | [9]
inactive: all other assays above

CC(=O)c1ccc(-c2ccccc2)cc1
active: [4] 6.56 µM
not listed: [6]
inactive: all other assays above

CC(Cl)(Cl)C(=O)O
not listed: [6] | [8]
inactive: all other assays above

Cc1ccc(N)cc1N
not listed: [6] | [9] | [10]
inactive: all other assays above

c1nc[nH]n1
active: [4] 29 µM
not listed: [9] | [10]
inactive: all other assays above

Oc1ccc(I)cc1
active: [4] 23.7 µM
not listed: [6]
inactive: all other assays above

CCCCN(CC)C(=O)SCCC
not listed: [9]
inactive: all other assays above

Cn1[nH]nnc1=S
not listed: [9] | [10]
inactive: all other assays above

Nc1ccc(Cl)cc1
not listed: [8] | [9] | [10]
inactive: all other assays above

CCOP(=S)(OCC)SCSCC
active: [4] 14.9 µM
not listed: [6] | [9]
inactive: all other assays above

CC(C)(C)OOC(C)(C)C
not listed: [6] | [9]
inactive: all other assays above

CC(C)(C)N(NC(=O)c1ccc(Cl)cc1)C(=O)c1ccccc1
not listed: [3] | [6] | [10]
inactive: all other assays above

Cc1ccc(C(=O)Cl)cc1
not listed: [3] | [6] | [10]
inactive: all other assays above

NNC(N)=S
not listed: [3] | [10]
inactive: all other assays above

Clc1ccc(Oc2ccccc2)cc1
active: [4] 88.4 µM
not listed: [3] | [6] | [9]
inactive: all other assays above

N#Cc1ccc(O)cc1
not listed: [3] | [6]
inactive: all other assays above

CCOP(=S)(OCC)SCn1nnc2ccccc2c1=O
active: [2] 9.67 µM | [4] 7.39 µM
inactive: [1] | [5] | [10] | [7] | [8]

CCOP(=S)(OCC)SCS(=O)(=O)CC
not listed: [3] | [9] | [10]
inactive: all other assays above

[N-]=[N+]=[N-]
inactive: [1] | [2] | [4] | [5] | [10] | [7]

O=[N+]([O-])c1ccccc1
active: [4] 52.7 µM
not listed: [3] | [6] | [8]
inactive: all other assays above

c1ccc(OP(Oc2ccccc2)Oc2ccccc2)cc1
active: [4] 72.9 µM
not listed: [3] | [8]
inactive: all other assays above

O=P(OCC(Br)CBr)(OCC(Br)CBr)OCC(Br)CBr (centres undefined)
active: [2] 7.19 µM
not listed: [3]
inactive: all other assays above

Cc1ccc2c(c1N)C(=O)c1ccccc1C2=O
active: [4] 5.24 µM
not listed: [3] | [9] | [10]
inactive: all other assays above

CCCCOCCOP(=O)(OCCOCCCC)OCCOCCCC
not listed: [3] | [8]
inactive: all other assays above

O=C(O)C(F)(OC(F)(F)C(F)(F)C(F)(F)F)C(F)(F)F (centres undefined)
not listed: [3]
inactive: all other assays above

N#C/C=C/c1ccccc1
not listed: [3] | [9] | [10]
inactive: all other assays above

O=S(=O)(c1ccc(O)cc1)c1ccc(O)cc1
active: [4] 1.7 µM
not listed: [3]
inactive: all other assays above

FC(F)(F)C(F)(C(F)(F)F)C(F)(F)C(F)(F)CC1CO1 (centres undefined)
not listed: [3]
inactive: all other assays above

COP(=O)(CCC(=O)NCO)OC
not listed: [3] | [10]
inactive: all other assays above

O=C(O)C(F)(F)OC(F)(F)C(F)(F)OC(F)(F)F
not listed: [3] | [6]
inactive: all other assays above

O=[N+]([O-])c1ccc(Cl)c(Cl)c1
not listed: [3] | [9]
inactive: all other assays above

CCOS(=O)(=O)OCC
not listed: [3] | [8]
inactive: all other assays above

CC(Cl)CN(C)C (centres undefined)
not listed: [3]
inactive: all other assays above

CO/N=C(/C(=O)OC)c1ccccc1COc1ccccc1C
active: [2] 43 µM | [4] 42.9 µM
not listed: [3] | [10]
inactive: all other assays above

OCC1CO1 (centres undefined)
not listed: [3] | [6] | [10]
inactive: all other assays above

O=C(CBr)OCc1ccccc1
active: [4] 100 µM
not listed: [3] | [10]
inactive: all other assays above

CC(O)C#N (centres undefined)
not listed: [3] | [9]
inactive: all other assays above

O=S(=O)(F)C(F)(F)C(F)(F)C(F)(F)C(F)(F)C(F)(F)C(F)(F)C(F)(F)C(F)(F)F
not listed: [3]
inactive: all other assays above

CCNc1nc(Cl)nc(NC(C)(C)C)n1
active: [4] 8.92 µM
not listed: [3] | [9]
inactive: all other assays above

Cc1c([N+](=O)[O-])cc2c(c1[N+](=O)[O-])C(C)(C)CC2(C)C
not listed: [3] | [6]
inactive: all other assays above

C=CC(=O)OCC(F)(F)C(F)F
not listed: [3] | [6]
inactive: all other assays above

N#Cc1cc([N+](=O)[O-])ccc1N
not listed: [3] | [10]
inactive: all other assays above

CCCCN(CCCC)N=O
not listed: [3]
inactive: all other assays above

CC(C)(C)c1ccccc1OP(=O)(Oc1ccccc1)Oc1ccccc1
active: [4] 12.4 µM | [8] 26.5 µM
inactive: [1] | [2] | [5] | [9] | [7]

Cc1cc(C)c(C(=O)P(=O)(c2ccccc2)c2ccccc2)c(C)c1
inactive: [5] | [9]
active: [1] 60.7 µM | [2] 41.3 µM | [4] 8.69 µM | [10] 54.9 µM | [7] 60 µM | [8] 12.8 µM
